This is a sample that favours compounds with a hit; in the whole collection about 4% have one here.
ROMK primary: ROMK potassium channel modulators, primary screen, cell-based, thallium flux, MLSMR library; ATP-sensitive inward rectifier potassium channel 1 (Homo sapiens), P48048; Tet-inducible ROMK, thallium flux fluorescence; actives lie on both sides; B-score at 10 µM; 2% of 130,000 active; AID 1918, 2009;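 active means signal ratio slope over the read window, or its plate-corrected B-score, at least 3 SD from the plate mean, either direction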;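 further: B-score of the F/F0 ratio slope over 7 to 12 s after thallium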
Target sequence (P48048 whole entry, looked up): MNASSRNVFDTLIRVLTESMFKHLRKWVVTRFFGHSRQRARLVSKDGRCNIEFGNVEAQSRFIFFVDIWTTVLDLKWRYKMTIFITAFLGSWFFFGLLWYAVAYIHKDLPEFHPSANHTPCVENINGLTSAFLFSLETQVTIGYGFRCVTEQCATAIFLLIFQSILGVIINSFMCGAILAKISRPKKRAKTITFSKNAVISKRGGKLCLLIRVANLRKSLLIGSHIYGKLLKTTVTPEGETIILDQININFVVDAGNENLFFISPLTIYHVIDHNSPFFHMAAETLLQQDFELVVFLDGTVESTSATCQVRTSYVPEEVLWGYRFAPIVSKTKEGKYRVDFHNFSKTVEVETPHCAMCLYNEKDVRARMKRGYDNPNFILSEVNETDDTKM
KCC2 mod: KCC2 cotransporter modulators, thallium flux, primary screen, cell-based, HEK293 KCC2, FluoZin-2 fluorescence, MLSMR | Solute carrier family 12 member 5 (Homo sapiens), Q9H2X9 | KCC2 cells, thallium flux FluoZin-2 fluorescence | B-score of Tl+ flux slope (higher = more flux/activation; lower = inhibition) at 10 µM | 2.2% of 190,000 active;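 active means thallium flux slope and its plate-corrected score both differing from the plate sample mean at a set confidence after two filtering rounds, in either direction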;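 further: slope of fluorescence scaled to starting intensity during 10 to 20 s after thallium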
HSV augment: enhancers of HSV replication in host cells, fold increase, host cell viability | maximum fold increase | HSV replication augmentation in cells | 0.005% of 220,000 active; in the data active means maximum fold increase above about 1.5; inconclusive means no clear call, values can overlap the other calls; tested in PC3 cells
Measles CPE: compounds protecting cells from measles virus cytopathic effect, primary screen, measles RdRp inhibitor project, single point, MLSMR library, absorbance. Measles virus-infected cells, CPE protection. protection (pct of control), % at 4 µM. 1.5% of 140,000 active. AID 841, 2007; in the data active means protection mostly above about 24%, no sharp cut-off; inactive means mostly below about 26%
Arbovirus anti: antivirals against arbovirus infection, primary screen, cell-based, full library, 10K replicate subset. inhibition, % at 10 µM. arbovirus infection cell-based antiviral screen. AID 1251, 2008. 0.37% of 200,000 active; in the data active means inhibition above about 30%
KCC2 secondary: KCC2 modulators in sodium-free buffer, confirmation, cell-based, HEK293 KCC2, thallium flux, secondary assay | AID 1713, 2009 | FluoZin2 fluorescence; hits give high values | shares compounds with KCC2 mod | 15% of 3,700 active | normalised thallium flux (F/F0 slope) at 10 µM;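 active means thallium flux slope above the same plate's solvent-only control mean plus 3 SD; inconclusive means the two replicate wells disagree; inactive means no significant difference from solvent-only control wells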
KCC2 bumet counter: thallium flux persisting under bumetanide in KCC2 cells, confirmation, counter-screen for KCC2 modulator project, cell-based, HEK293 KCC2, FluoZin2, secondary assay 3; shares compounds with KCC2 mod; HEK293-KCC2 + bumetanide/ouabain; hits give high values; normalized thallium flux at 10 µM; 49% of 3,700 active; AID 1714, 2009;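 active means thallium entry rate above the same plate's blocked-transporter control wells by more than 3 SD; inconclusive means the two repeat wells disagree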;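 further: raw slope of fluorescence over initial fluorescence between 10 and 20 s after thallium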
KCC2 secondary2: KCC2 modulators without ouabain present, confirmation, cell-based, HEK293 KCC2, thallium flux, FluoZin2, secondary assay 2; shares compounds with KCC2 mod; 23% of 3,700 active; thallium flux FluoZin2 fluorescence; actives lie on both sides; F/F0 rise rate, 10–20 s post-thallium; normalized thallium flux at 10 µM; AID 1715, 2009;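 active means thallium flux slope more than 3 SD above or below the plate's solvent-only control mean, mostly below; inconclusive means the two repeat wells disagreed; inactive means no significant shift from solvent-only controls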
HEK293 Tl flux: thallium flux modulation in parental HEK cells, confirmation, counter-screen for KCC2 modulator project, cell-based, counterscreen 1 | shares compounds with KCC2 mod | HEK293 parental cells, thallium flux FluoZin2, ouabain; baseline-ratio fluorescence slope, 10–20 s after thallium | thallium flux rate (normalised fluorescence) at 10 µM | 46% of 3,700 active;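 active means thallium flux rate significantly above the same plate's solvent-only control wells, beyond their mean plus 3 SD; inconclusive means the two replicate wells gave conflicting results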
KCC2 ouabain: KCC2 inhibitors and activators, ouabain retest, confirmation, HEK-KCC2 cells; shares compounds with KCC2 mod; HEK293-KCC2, thallium flux FluoZin2 fluorescence; bidirectional: low = inhibitor, high = activator; raw Tl+ flux slope (below DMSO = inhibition, above = activation) at 10 µM; 48% of 3,700 active;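 active means thallium flux slope beyond 3 SD from same-plate DMSO control mean in most replicates, usually higher, sometimes lower; inconclusive means repeat tests gave conflicting results; inactive means no significant difference from controls in most replicates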;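 further: slope of initial-normalized fluorescence between seconds 10 and 20 after thallium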
HEK counter2: native HEK Tl+ uptake effects, second counter-screen – HEK cells, counterscreen 2, counter-screen for KCC2 modulator project, confirmation | thallium flux slope at 10 µM | AID 1718, 2009 | shares compounds with KCC2 mod | 33% of 3,700 active | HEK293 parental, thallium flux FluoZin-2 fluorescence slope;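 active means thallium flux slope above the same plate's solvent-control mean plus 3 SD in both duplicate wells; inconclusive means duplicate wells that disagreed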;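 further: run without ouabain in cells lacking the KCC2 cotransporter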
A number is an active result; n = inactive; u = inconclusive; x = no result given.

SMILES	ROMK primary	KCC2 mod	HSV augment	Measles CPE	Arbovirus anti	KCC2 secondary	KCC2 bumet counter	KCC2 secondary2	HEK293 Tl flux	KCC2 ouabain	HEK counter2
Cc1ccc(-n2[nH]c(C)c(/C=N/c3cccc(C)n3)c2=O)cc1	n	4.9	n	x	x	n	0.013	n	0.013	u	n
CC(C)Oc1cccc(C(=O)Nc2ccccc2N2CCOCC2)c1	x	-8.5	n	n	n	n	n	n	n	n	n
CCCCCCCCCCn1c2c(c(=N)c3c1CCC3)CCC2	x	n	n	n	n	x	x	x	x	x	x
CCCN(CCC)CCCNC(=S)Nc1ccc2nc3n(c(=O)c2c1)CCCCC3	x	n	n	n	n	x	x	x	x	x	x
COc1ccccc1NC(=O)CN1CCN(Cc2ccccc2)CC1	x	x	n	n	n	x	x	x	x	x	x
CCOC(=O)c1ccc(NC(=O)c2cn(CCC#N)nc2-c2ccc3c(c2)OCCO3)cc1	n	n	n	n	n	x	x	x	x	x	x
C/C=C/Cn1c(SCCCc2ccccc2)nc2c1c(=O)[nH]c(=O)n2C	x	-5.1	n	n	n	n	n	u	0.0054	u	0.0086
COC(=O)c1cc(OC)c(OC)cc1NC(=S)N1CCN(C)CC1	x	x	n	n	n	x	x	x	x	x	x
COc1ccccc1NS(=O)(=O)c1ccc(NC(=O)c2ccncc2)cc1	n	n	n	x	n	x	x	x	x	x	x
Cc1c(NC2=C(Cl)C(=O)N(c3ccccc3)C2=O)c(=O)n(-c2ccccc2)n1C	n	-4.35	n	n	n	u	n	n	n	n	n
Cc1nc(C/C(=N\N)c2ccc(O)cc2O)cs1	n	n	n	x	n	x	x	x	x	x	x
Cc1cc(C2=NNC(=NC3CC3)SC2)c(C)n1Cc1ccco1	x	n	n	n	n	x	x	x	x	x	x
c1ccc(CN2CCC(N3CCN(Cc4ccc5c(c4)OCO5)CC3)CC2)cc1	x	n	n	x	x	x	x	x	x	x	x
CC1(NC(=O)CC[N+](C)(C)CCO)CS(=O)(=O)CC1S(=O)(=O)[O-] (centres undefined)	x	n	n	n	n	x	x	x	x	x	x
O=C(CSC1CN(C(c2ccccc2)c2ccccc2)C1)N/N=C/c1ccccc1	x	n	n	x	x	x	x	x	x	x	x
O=C(N/N=C/c1ccccn1)c1cc(-c2ccccc2)nc2ccccc12	x	12	n	x	x	n	0.023	n	0.01	u	n
O=C(CC(=O)c1ccccc1O)c1cccc(F)c1	n	x	n	n	n	x	x	x	x	x	x
Cc1c(-n2c(SC(C)C(=O)NC(N)=O)nc3ccccc3c2=O)c(=O)n(-c2ccccc2)n1C (centres undefined)	n	n	n	x	n	x	x	x	x	x	x
COc1cccc(CNC(=O)Cn2cccc2)c1	n	9.6	x	n	n	n	n	n	n	n	n
Cn1c(=S)[nH]c2c(c1=O)C(C)(C)Cc1ccccc1-2	n	83	n	x	n	0.066	0.12	0.084	0.096	0.094	0.091
O=C(NCc1ccco1)c1nc2c(nnn2Cc2ccccc2Cl)c(=O)[nH]1	n	-3.3	n	n	n	n	n	n	u	0.014	n
CCOC(=O)C1=C2NC(=O)c3ccccc3N2C(=O)C1	n	40	n	x	n	0.014	0.091	n	0.037	0.069	0.018
O=C(O)CC(=O)NC12CC3CC(CC(C3)C1)C2	n	n	n	n	n	n	n	n	n	n	u
O=C(CCN1CCN(Cc2ccccc2)CC1)Nc1cccc(Cl)c1	x	-3.8	n	n	n	n	n	0.024	n	0.014	n
CCn1cc(C(=O)OCC(=O)NCc2ccccc2Cl)c(=O)c2ccc(C)nc21	n	n	n	x	n	x	x	x	x	x	x
SMILES	ROMK primary	KCC2 mod	HSV augment	Measles CPE	Arbovirus anti	KCC2 secondary	KCC2 bumet counter	KCC2 secondary2	HEK293 Tl flux	KCC2 ouabain	HEK counter2
Cc1nnc(SCC(=O)N2CCCC2)n(N)c1=O	n	n	n	x	n	x	x	x	x	x	x
O=[N+]([O-])c1ccc(Sc2cccc3cccnc23)c([N+](=O)[O-])c1	n	x	n	n	n	0.0152	0.0525	n	u	0.0351	n
CCC(C)n1c(=S)[nH]c2ccccc2c1=O (centres undefined)	n	101	n	x	n	0.0422	0.142	0.0546	0.133	0.11	0.0392
Cn1c(SCc2ccccc2Cl)nc2ccccc21	n	-4.3	n	n	n	u	u	0.024	n	0.014	n
CCOC(=O)c1cc2c(ccn2-c2ccc(F)cc2)n1CC(=O)N(CC)CC	n	-5.48	n	x	n	n	n	0.0228	u	0.0121	n
COc1ccccc1-c1nc(COc2ccc(Cl)cc2Cl)no1	x	n	n	x	x	x	x	x	x	x	x
O=C(NCc1ccccc1)c1sc(=S)n2c1[nH]c(=O)c1ccccc12	x	20	n	n	n	n	0.065	u	0.056	0.054	0.045
CC(=O)N(C)c1ccc(NC(=O)Nc2ccc(C)c(C)c2)cc1	n	n	n	x	n	x	x	x	x	x	x
Cc1[nH]n(-c2ccccc2)c(=O)c1C=Nc1cccc(F)c1	x	4.6	n	x	x	n	0.033	n	0.016	n	u
Brc1cc(Cc2nnc(-c3ccccc3)o2)c(Br)s1	x	n	n	x	x	x	x	x	x	x	x
O=C(Nc1nc2ccccc2s1)c1cccc(S(=O)(=O)N2CCc3ccccc32)c1	x	n	n	x	x	x	x	x	x	x	x
N#Cc1nc(-c2ccco2)oc1N1CCN(Cc2ccccc2)CC1	n	x	n	n	n	n	n	0.026	n	0.0277	n
CCCC(C)C(=O)Nc1ccc(S(=O)(=O)Nc2nccs2)cc1 (centres undefined)	n	n	n	x	n	x	x	x	x	x	x
O=C(Nc1cccc(Cl)c1)Nc1nnc(CC2=CCCCC2)s1	x	n	n	n	n	x	x	x	x	x	x
O=C(NC1CCCC1)C(c1ccncc1)N(Cc1ccco1)C(=O)c1ccc(-c2ccccc2)[nH]1 (centres undefined)	n	-3.3	n	x	n	n	u	0.024	n	u	n
Oc1ccccc1CN1CCC(C(O)(c2ccccc2)c2ccccc2)CC1	n	n	n	n	n	x	x	x	x	x	x
CCOC(=O)c1c(C)nc2c(c1-c1cc(OC)ccc1OC)C(=O)c1ccccc1-2	x	x	n	n	n	x	x	x	x	x	x
Cc1ccc(OC(=O)c2cc(C)nn2C(C)(C)C)cc1	x	n	n	x	x	x	x	x	x	x	x

Screening results deposited in PubChem BioAssay by several laboratories.
